# According to PubChem BioAssay:
# Values joined by “and” are separate entries in the source; they are usually repeats but may differ in a detail not shown here. Identical values can stand only once. Active and inactive are the calls of the source.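 How the source made its calls, unless noted: active means compounds whose cell count with miR-34 switched on is under 0.7 times the count with it off; inactive means the rest.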
# Experiments:
# [1] = sensitizers of A549 cells to miR-34 induction, primary screen, imaging, A549 dox-inducible miR-34, nuclei and caspase counts (AID 1347080); conditions: A549 miR-34 inducible, Hoechst nuclei count, 48 h
# [2] = survival rescue of mitochondrial mutant cells in low glucose, primary screen, MELAS cybrids, Rieske KO mouse fibroblasts, CellTiter-Glo (AID 1508586;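 active means mean z-score across replicates of 1.96 or higher in either the MELAS or the Rieske mutant cell line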;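 further: z relative to plate mean and SD of compound and empty wells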)
# [3] = stronger effect = lower value, cell number ratio, induced over uninduced
# [4] = measured here: relative caspase fold change +Dox/-Dox
# [5] = measured here: total cells with miR-34 induction, stronger effect = lower value
# [6] = measured here: total cells without miR-34 induction
# [7] = MELAS cybrid survival, CellTiter-Glo 48 h, stronger effect = higher value
# [8] = Rieske KO mouse fibroblast survival, CellTiter-Glo 72 h
# Further: test concentration not given here.
SMILES,"fold change [1, 3]","fold change [1, 4]","cell count [1, 5]","cell count [1, 6]","z-score [2, 7]","z-score [2, 8]"
COC(=O)C1=COC(O)[C@@H]2C(CO)=CC[C@H]12 (stereo partly specified),0.899 (inactive),1,8660,9630,-0.314 (inactive),-0.656
Cc1cc(Nc2cc(N3CCN(C)CC3)nc(C=Cc3ccccc3)n2)n[nH]1,1.29 (inactive),1.19,1120,872,1.43 (inactive),-2.06
O=C(CSc1nc2c(c(=O)n1-c1ccccc1)SCC2)Nc1ccc(-c2ccccc2)cn1,0.945 (inactive),0.349,7310,7740,-0.49 (inactive),0.404
Oc1ccc(C2COc3cc(O)ccc3C2)cc1 (stereo unspecified),1.04 (inactive) and 0.979 (inactive),1.09 and 0.678,6090 and 7580,5860 and 7740,-0.326 (inactive),-0.182
Cc1cc(=O)oc2c(C=O)c(O)ccc12,0.88 (inactive),0.552,8210,9320,-0.241 (inactive),0.915
CC(NC(=O)C(O)C(C)C)C(=O)NC1C(=O)N(C)CCc2ccccc21 (stereo unspecified),0.932 (inactive),0.791,7480,8020,-0.185 (inactive),-1.14
COC(=O)C=CC(=O)OC,0.917 (inactive),0.928,10100,11000,-0.336 (inactive),0.844
CCOC(=O)c1ccc(NC2CCCCC2)c(N)c1,0.937 (inactive),0.358,7670,8180,-0.371 (inactive),0.61
COCC(=O)NCC=Cc1ccc2ncnc(Nc3ccc(Oc4ccc(C)nc4)c(C)c3)c2c1,0.862 (inactive),1.21,5970,6930,-0.531 (inactive),1.09
CC(C)c1nc(CN(C)C(=O)NC(CCN2CCOCC2)C(=O)NC(CCC(Cc2ccccc2)NC(=O)OCc2cncs2)Cc2ccccc2)cs1 (stereo unspecified),0.977 (inactive),0.47,5730,5860,-0.312 (inactive),-0.261
CC(C)c1c(C(=O)Nc2ccccc2)c(-c2ccccc2)c(-c2ccc(F)cc2)n1CCC(O)CC(O)CC(=O)O (stereo unspecified),1.21 (inactive),0.989,5220,4330,0.917 (inactive),-1.34
O=C(C=Cc1ccc(CN(CCO)CCc2c[nH]c3ccccc23)cc1)NO,0.866 (inactive),0.616,944,1090,-0.188 (inactive),-2.63
CC1(C)C(O[C@H]2OC(C(=O)O)C(O)C(O)C2O[C@@H]2OC(C(=O)O)C(O)C(O)C2O)CC[C@@]2(C)[C@H]3C(=O)C=C4[C@@H]5C[C@@](C)(C(=O)O)CC[C@]5(C)CC[C@@]4(C)[C@]3(C)CC[C@@H]12 (stereo partly specified),0.946 (inactive),0.91,7600,8030,-0.278 (inactive),-0.114
O=C(Nc1ccccc1)Nc1ccc(-c2ccc(C(=O)C3CCCC3C(=O)O)cc2)cc1 (stereo unspecified),0.846 (inactive),0.729,9210,10900,-0.239 (inactive),0.453
C=C[C@]1(C)CC(OC(=O)CSC(C)(C)CNC(=O)C(N)C(C)C)[C@@]2(C)C(C)CC[C@]3(CCC(=O)[C@H]32)C(C)C1O (stereo partly specified),0.851 (inactive),1.9,6360,7470,6.17 (active),2.78
O=C(C=Cc1ccc(O)c(O)c1)c1ccc(O)cc1O,0.953 (inactive),0.45,8780,9210,-0.304 (inactive),-0.063
CN1CCCN(C(=O)c2cccc(-c3ccc(C=C4C(=O)Nc5ccc(Cl)cc54)o3)c2)CC1,0.79 (inactive),4.28,2420,3060,0.13 (inactive),-0.12
CN(C)CCCCC(=O)Nc1ccc(NC(=S)NC(=O)c2ccc(C(C)(C)C)cc2)cc1,1.13 (inactive) and 1.1 (inactive),0.871 and 0.667,4160 and 3360,3670 and 3070,0.0334 (inactive),-0.0265
CN1CCN(C(=O)c2cc3cc(Cl)ccc3[nH]2)CC1,1 (inactive),0.614,8330,8310,-0.282 (inactive),-0.0205
CNC(=C[N+](=O)[O-])NCCSCc1ccc(CN(C)C)o1,0.921 (inactive),0.82,7800,8470,-0.3 (inactive),-0.112
CN(C)c1cc(NC(=O)CNC(C)(C)C)c(O)c2c1C[C@H]1C[C@H]3C(N(C)C)C(=O)C(C(N)=O)=C(O)[C@@]3(O)C(=O)C1=C2O (stereo partly specified),0.917 (inactive),1.11,8200,8950,-0.43 (inactive),0.225
